Screens: PubChem, Center for Chemical Genomics, University of Michigan
Only some compounds are listed: those with a hit (about 0.86% of all), similar ones and a draw of the others.
CDC25B CDK2 inh = primary biochemical HTRF screen for blockers of M-phase inducer phosphatase 2 binding to CDK2/cyclin A. P30305+P24941. z-score (test concentration not listed). 0.72% of 94,000 active. AID 1259370, 2018. HTRF CDC25B-CDK2/CyclinA binding, anti-His/anti-Flag; hits give high values; in the data active = z-score above about 3.2
TAR Tat displ = TAR RNA-Tat peptide displacers, HIV-1, primary screen, biochemical, FRET, FAM/TAMRA-labeled Tat; HIV-1 TAR RNA, Tat peptide displacement FRET; hits give high values; 0.6% of 100,000 active; z-score (concentration not given with the values); active = z-score of 3 or more in at least 2 runs
The depositor's hits bear a star; . = no result shown; + = active, no number.

SMILES	CDC25B CDK2 inh	TAR Tat displ
Cc1cc(C(=O)Nc2sc3c(c2C(N)=O)CCC(C)C3)no1 (stereo not drawn)	0.66	.
Cc1ccc(NC(=O)CSc2nc(-c3ccc(Cl)cc3)nc3cc(=O)[nH]n23)cc1C	.	25
Cc1nn(-c2ccccc2)c2c1N(C(=O)CCC(=O)N1CCN(c3ccccc3F)CC1)CCS2	.	1.2
O=C(O)c1cc(N2C(=O)C3CCCCC3C2=O)ccc1Cl (stereo not drawn)	.	1
Nc1cc2c(=O)c3cc(Cl)cc(Cl)c3[nH]c2c2c1C(=O)c1ccccc1C2=O	10*	.
O=C(NC1CC1)c1ccc2cccc(O)c2n1	.	1.7
O=C(O)c1sccc1S(=O)(=O)Nc1ccccc1N1CCOCC1	19*	.
O=C(c1ccc(CSCc2ccccc2F)o1)N1CCNc2ccccc2C1	-0.5	.
CN(C)c1cc(NCCN2CCCCC2)c2c3c(onc13)-c1ccccc1C2=O	2.6	0.47
C[C@@H]1C[C@H]2O[C@@H]2/C=C\C=C\C(=O)Cc2c(Cl)c(O)cc(O)c2C(=O)O1	.	5*
CC(C)OC(=O)Cn1c2ccc(Cl)cc2c2nc3ccccc3nc21	-1.4	2.6
COc1ccc2cc3c(nc2c1)N(S(=O)(=O)c1ccc(OC)c(OC)c1)CC3	1.4	0.27
O=S(=O)(c1ccc2[nH]c3c(c2c1)CCCCC3)N1CCCCC1	.	3.4*
CCN(Cc1cc(=O)n2nc(C3CC3)sc2n1)c1ccccc1	.	0.79
Clc1ccccc1-c1nnc(C(NCc2ccc3c(c2)OCO3)c2ccccc2)o1 (stereo not drawn)	.	-1.5
O=C(Nc1ccccc1)Nc1ccccc1N1CCOCC1	-1.8	.
CCNC(=O)c1cccn1-c1nnc(N2CCCC2)s1	.	0.63
CCCCN(CC)S(=O)(=O)c1cc2c(cc1Cl)NC(=O)CO2	.	-6.6
COc1ccc(-c2coc3cc(O)ccc3c2=O)c(OC)c1O	.	0.53
COc1cccc(C2CC(=O)N3CN(c4ccccc4)CSC3=C2C#N)c1OC (stereo not drawn)	3.5*	1.7
CCOC(=O)c1cc(-c2ccccc2)sc1NC(=O)CSc1nc2ccccc2s1	-0.35	.
O=c1[nH]c2ccc(NCc3cc(Br)ccc3OCc3ccccc3)cc2[nH]1	13*	-3.1
CC(=O)Nc1ccc2c(c1)nc1n2CCN(C(C)C)C1	-0.16	-7.6
Cc1ccc(N=C2NC(=O)/C(=C/c3ccc(O)c(Br)c3)S2)cc1Cl	8.8*	.
Cc1cccc(CSc2nc3c(c(=O)[nH]2)C(c2cc(F)cc(F)c2)CC(=O)N3)c1 (stereo not drawn)	1.5	2.5
SMILES	CDC25B CDK2 inh	TAR Tat displ
COc1ccccc1/C=C/c1nc(C#N)c(N2CCCCC2)o1	-1.5	-0.87
O=C(C1CCCN1S(=O)(=O)c1cccc2cccnc12)N1CCN(c2ccc(F)cc2)CC1 (stereo not drawn)	-0.95	0.8
Cc1sc2ncn(CC(=O)N3CCCCCC3)c(=O)c2c1S(=O)(=O)N1CCN(C)CC1	19*	.
CCN(CC)c1cc2c(cc1F)c(=O)c(S(=O)(=O)c1ccc(C)c(C)c1)cn2CC	.	-0.75
COC(=O)Cn1c2ccc(Cl)cc2c2nc3ccccc3nc21	19*	0.17
Cc1ccc(CS(=O)(=O)c2ncc(Cl)c(C(=O)Nc3nnc(C(C)C)s3)n2)cc1	5.5*	0.97
Cc1ccc(-n2nc3ccc(N)cc3n2)cc1	-0.46	-0.96
CN1C(C(=O)NCc2ccc(F)cc2)=CC(c2ccc(F)cc2)=NS1(=O)=O	-2.6	1.5
O=C(O)c1cc2ccccc2nc1-c1ccco1	0.87	35*
CCCCN1C(=O)C(O)(CC(=O)c2ccc(C(C)C)cc2)c2ccccc21 (stereo not drawn)	-0.27	-0.21
Clc1cccc(-n2cc(-c3ccccc3)c3c(N4CCC5(CC4)OCCO5)ncnc32)c1	-2.3	.
Cc1cc(Nc2ccc(N(C)C)cc2)c2cccc(C)c2n1	-0.51	22*
Cc1ccc(C(=O)c2cnc3cc4c(cc3c2N2CCC(C(N)=O)CC2)OCCO4)cc1C	-1.6	5.5
O=C(Cc1csc(-c2ccccc2)n1)Nc1nc(-c2ccccc2)cs1	0.55	0.46
CN1C(=O)CSc2ccc(NC(=O)Nc3cccnc3)cc21	19*	0.7
Cc1ccc(S(=O)(=O)N(C)C)cc1NC(=O)c1cccnc1Sc1ccccc1	-2.3	.
Cc1cccc2cc3c(nc12)N(S(=O)(=O)c1ccc(Cl)cc1)CC3	-1.2	-2
O=C(O)c1ccccc1Nc1cc(N2CCCC2)c2noc3c2c1C(=O)c1ccccc1-3	2.4	7.5*
CCOc1ccccc1N(CC)C(=O)c1noc2c1CSc1ccccc1-2	-0.78	0.25
O=c1cc2cc(O)[nH]c(=O)c2c(O)[nH]1	19*	.
Nc1c(C(=O)Nc2ccc(F)cc2)sc2nc(-c3ccncc3)ccc12	-0.18	11*
CCC(C)Nc1ncnc2sc(C(=O)O)c(C)c12 (stereo not drawn)	.	3.3
Cc1sc2ncn(CC(=O)N3CCCCC3C)c(=O)c2c1S(=O)(=O)N1CCN(C)CC1 (stereo not drawn)	17*	.
Cc1ccc2cc(-c3noc(-c4ccco4)n3)c(=O)[nH]c2c1	2	0.78
O=C(O)C1Nc2c(O)cccc2C2C=CCC12 (stereo not drawn)	3.8	.
SMILES	CDC25B CDK2 inh	TAR Tat displ
CC1CCCN(CCCNS(=O)(=O)c2ccc(-c3ccc(=O)[nH]n3)s2)C1 (stereo not drawn)	.	-1.6
Cc1nc(C(=O)Nc2cccc(OC(C)C)c2)c(C(F)(F)F)o1	-3.2	.
CCn1c2ccccc2c2cc(CN3CCN(Cc4ccc(SC)cc4)CC3)ccc21	11*	.
COc1ccc2c(c1)c(N1CCCC1=O)c(C(=O)NC1CCCC1)n2C	.	-0.15
O=C1NC(c2cccc(O)c2)c2c1n[nH]c2-c1ccco1 (stereo not drawn)	2.3	-0.63
N.N.O=C(O)C1(C(=O)O)CCC1.[Pt+2]	+	.
O=C(NCC1CCCO1)c1ccc2c(c1)CCN2S(=O)(=O)c1ccc(Cl)cc1 (stereo not drawn)	-0.94	1.3
Cc1cc(Nc2ccc(OCC(C)C)cc2)ncn1	-0.03	0.86
O=C(O)CNc1cc(N2CCCCC2)c2noc3c2c1C(=O)c1ccccc1-3	4.4*	-6
O=C(CN1C(=O)c2ccccc2Sc2ncccc21)Nc1ccc2c(c1)OCO2	.	13*
Cc1ccc(CSc2nc(-c3cccs3)nc3cc(=O)[nH]n23)cc1	.	0.81
CCOc1ccc(C2c3c(-c4c(C)cc(C)cc4O)n[nH]c3C(=O)N2Cc2ccco2)cc1OCC (stereo not drawn)	0.86	0.22
Cc1cc(/C=N/O)c(C)n1-c1ccc(-c2ccccc2)cc1	-5.1	.
Cc1occc1-c1nnc2sc(-c3ccc(-c4cccc(Cl)c4)o3)nn12	-0.12	1.7
CC(C)Oc1ncnc2c1sc1nc(N3CCOCC3)c3c(c12)CC(C)(C)OC3	-1	.
Cc1ccc2c(c1)Cc1c(nc(-c3ccccc3C)[nH]c1=O)O2	-0.69	0.96
COc1ccc2nc(NC(=O)Nc3cc(Cl)c(OC)cc3OC)sc2c1	1.3	5.3*
CCc1nn2c(=O)cc(COc3ccc(C)c(C)c3)nc2s1	-1.5	0.78
Cn1nc(C(=O)NCc2ccc3c(c2)OCO3)c2c1-c1ccsc1CC2	.	-0.5
Cc1nc(-n2[nH]c(C)c(CC(=O)NC(C)C)c2=O)sc1C	-2.2	-1.6
CCC1Sc2ccc(S(=O)(=O)CCC(=O)Nc3ccccn3)cc2NC1=O (stereo not drawn)	.	-1.2
c1coc(C2Oc3ccccc3C3CC(c4cccs4)=NN32)c1 (stereo not drawn)	-1.5	.
N.N.N.N.N.N.N.N.N.N.N.N.N.N.O.O.[Cl-].[Cl-].[Cl-].[Cl-].[Cl-].[Cl-].[Ru+4].[Ru+5].[Ru+5]	4.2*	.
CCOc1ccc(Nc2ncnc3sc(C(=O)O)c(C)c23)cc1	.	4.7*
CC(C(=O)NCc1ccco1)n1sc2ccccc2c1=O (stereo not drawn)	-1.8	3.6*
